Measurements from publication PMC7862700, “An all-to-all approach to the identification of sequence-specific readers for epigenetic DNA modifications on cytosine”.

Columns and labels:
Assay in all cases: DAPPL (digital affinity profiling via proximity ligation, sequencing); 10 mM Tris-HCl pH 7.5, 50 mM NaCl, 1 mM DTT, 4% glycerol, room temperature, 30 min; GST-TFs on glutathione beads, 16-mer random dsDNA library, 0.1% formaldehyde crosslink after washing; high values mean tight binding
[1] = molecular target: T1, FEV (Homo sapiens, UniProt Q99581 1-238); conditions: protein: recombinant; tags: N-terminal GST; dsDNA, one strand shown
T1 sequence: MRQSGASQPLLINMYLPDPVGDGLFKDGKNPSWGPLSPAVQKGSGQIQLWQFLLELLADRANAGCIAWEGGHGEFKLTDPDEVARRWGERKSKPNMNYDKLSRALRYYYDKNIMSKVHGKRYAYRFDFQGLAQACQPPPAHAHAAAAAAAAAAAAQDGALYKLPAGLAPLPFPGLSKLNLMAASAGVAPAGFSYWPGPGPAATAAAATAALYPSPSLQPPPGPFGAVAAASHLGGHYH
Outline: (§1)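 Yeast served to express human transcription factors as GST fusions, which were then captured on glutathione beads and labelled with DNA barcodes. Pooled with a tag-only sample, they were incubated with 200 nmole of a 16-mer random double-stranded DNA library for 30 min at room temperature in Tris/NaCl/DTT/glycerol buffer, washed, crosslinked with 0.1% formaldehyde, ligated by proximity, amplified by PCR and sequenced. Dividing each hexamer's read frequency for a factor by its frequency for the tag-only sample gives the binding signal.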

[2] = molecular target: ETV5 (Homo sapiens, UniProt P41161 1-510); conditions: protein: recombinant; tags: N-terminal GST; dsDNA, one strand shown
Chain of ETV5 (P41161 whole entry): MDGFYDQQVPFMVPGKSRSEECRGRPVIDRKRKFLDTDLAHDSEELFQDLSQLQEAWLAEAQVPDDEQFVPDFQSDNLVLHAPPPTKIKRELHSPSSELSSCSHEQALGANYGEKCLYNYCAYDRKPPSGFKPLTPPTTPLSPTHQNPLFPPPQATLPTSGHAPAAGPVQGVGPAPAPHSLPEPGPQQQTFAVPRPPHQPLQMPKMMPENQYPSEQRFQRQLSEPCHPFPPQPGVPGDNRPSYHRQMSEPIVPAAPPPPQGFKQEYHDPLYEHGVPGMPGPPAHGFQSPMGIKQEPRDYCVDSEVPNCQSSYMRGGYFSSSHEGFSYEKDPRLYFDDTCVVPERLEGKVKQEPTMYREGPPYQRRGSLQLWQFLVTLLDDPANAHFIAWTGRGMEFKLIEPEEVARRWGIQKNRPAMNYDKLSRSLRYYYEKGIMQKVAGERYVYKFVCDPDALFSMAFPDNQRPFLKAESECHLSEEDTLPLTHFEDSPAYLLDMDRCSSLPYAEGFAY
Outline: as §1

[3] = molecular target: HSF1 (Homo sapiens, UniProt Q00613 1-529); conditions: protein: recombinant; tags: N-terminal GST; chain copies: 3; dsDNA, one strand shown
Chain of HSF1 (Q00613 whole entry): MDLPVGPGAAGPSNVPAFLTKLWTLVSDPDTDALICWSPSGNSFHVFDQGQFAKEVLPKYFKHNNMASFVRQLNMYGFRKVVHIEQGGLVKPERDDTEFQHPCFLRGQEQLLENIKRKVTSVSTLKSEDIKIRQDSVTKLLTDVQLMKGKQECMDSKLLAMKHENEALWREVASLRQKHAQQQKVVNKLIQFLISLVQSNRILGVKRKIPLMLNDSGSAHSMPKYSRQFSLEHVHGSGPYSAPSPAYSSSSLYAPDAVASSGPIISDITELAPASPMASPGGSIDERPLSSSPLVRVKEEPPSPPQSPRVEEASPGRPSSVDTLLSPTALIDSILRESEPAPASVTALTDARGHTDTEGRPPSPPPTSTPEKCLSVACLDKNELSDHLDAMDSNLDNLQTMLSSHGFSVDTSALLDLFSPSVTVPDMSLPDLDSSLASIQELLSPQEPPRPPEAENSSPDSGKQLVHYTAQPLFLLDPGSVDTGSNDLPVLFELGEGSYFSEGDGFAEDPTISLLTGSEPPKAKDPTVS
Outline: as §1

[4] = molecular target: T2, SPIC (Homo sapiens, UniProt Q8N5J4 1-248); conditions: protein: recombinant; tags: N-terminal GST; dsDNA, one strand shown
T2 sequence: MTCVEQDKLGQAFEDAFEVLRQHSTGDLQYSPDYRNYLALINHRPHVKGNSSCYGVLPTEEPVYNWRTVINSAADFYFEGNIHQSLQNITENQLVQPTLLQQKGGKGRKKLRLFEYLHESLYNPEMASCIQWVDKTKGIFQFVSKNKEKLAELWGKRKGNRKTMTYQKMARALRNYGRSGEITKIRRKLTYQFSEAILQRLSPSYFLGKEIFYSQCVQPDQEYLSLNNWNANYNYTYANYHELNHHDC
Outline: as §1

[5] = molecular target: ELF4 (Homo sapiens, UniProt Q99607 1-663); conditions: protein: recombinant; tags: N-terminal GST; dsDNA, one strand shown
Chain of ELF4 (Q99607 whole entry): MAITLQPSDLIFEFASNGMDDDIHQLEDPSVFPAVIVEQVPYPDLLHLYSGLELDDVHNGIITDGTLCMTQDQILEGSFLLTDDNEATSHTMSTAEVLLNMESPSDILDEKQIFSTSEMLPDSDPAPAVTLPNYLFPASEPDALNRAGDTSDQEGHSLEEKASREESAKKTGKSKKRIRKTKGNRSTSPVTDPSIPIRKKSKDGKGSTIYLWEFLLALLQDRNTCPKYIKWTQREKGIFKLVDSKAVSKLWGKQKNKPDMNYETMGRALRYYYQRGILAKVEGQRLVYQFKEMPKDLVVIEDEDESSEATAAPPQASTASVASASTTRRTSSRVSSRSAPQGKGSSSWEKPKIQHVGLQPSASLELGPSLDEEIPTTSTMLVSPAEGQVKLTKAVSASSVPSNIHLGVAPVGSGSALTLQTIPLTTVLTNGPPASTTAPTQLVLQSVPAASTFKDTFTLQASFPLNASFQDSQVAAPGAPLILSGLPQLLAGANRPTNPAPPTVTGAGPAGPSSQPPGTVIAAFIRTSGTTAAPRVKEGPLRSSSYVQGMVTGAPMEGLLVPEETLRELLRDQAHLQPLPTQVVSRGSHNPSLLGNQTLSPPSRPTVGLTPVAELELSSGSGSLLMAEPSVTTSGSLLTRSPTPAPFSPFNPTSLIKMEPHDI
Outline: as §1

[6] = molecular target: T3, ELK4 (Homo sapiens, UniProt P28324-2 1-405); conditions: protein: recombinant; tags: N-terminal GST; dsDNA, one strand shown
T3 sequence: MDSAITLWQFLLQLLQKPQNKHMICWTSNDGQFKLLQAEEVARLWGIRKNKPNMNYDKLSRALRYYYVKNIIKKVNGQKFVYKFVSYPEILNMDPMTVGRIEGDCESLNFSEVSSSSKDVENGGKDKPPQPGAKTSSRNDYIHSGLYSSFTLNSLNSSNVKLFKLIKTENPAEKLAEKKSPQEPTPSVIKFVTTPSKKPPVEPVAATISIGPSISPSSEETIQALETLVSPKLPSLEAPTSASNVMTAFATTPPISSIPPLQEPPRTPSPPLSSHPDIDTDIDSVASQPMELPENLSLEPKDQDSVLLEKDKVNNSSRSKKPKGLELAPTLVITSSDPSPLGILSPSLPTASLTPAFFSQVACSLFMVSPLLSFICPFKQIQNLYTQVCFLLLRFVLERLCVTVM
Outline: as §1

[7] = molecular target: T4, ETV2 (Homo sapiens, UniProt O00321 1-342); conditions: protein: recombinant; tags: N-terminal GST; dsDNA, one strand shown
T4 sequence: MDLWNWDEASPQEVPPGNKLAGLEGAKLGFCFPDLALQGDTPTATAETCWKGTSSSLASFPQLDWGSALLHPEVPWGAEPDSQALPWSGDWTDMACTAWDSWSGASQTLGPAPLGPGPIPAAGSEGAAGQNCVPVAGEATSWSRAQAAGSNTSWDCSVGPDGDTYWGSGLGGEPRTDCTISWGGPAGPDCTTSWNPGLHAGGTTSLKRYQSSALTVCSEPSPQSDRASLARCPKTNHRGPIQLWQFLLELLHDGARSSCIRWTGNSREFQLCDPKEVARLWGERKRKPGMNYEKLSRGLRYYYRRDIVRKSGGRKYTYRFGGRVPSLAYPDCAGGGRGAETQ
Outline: as §1

[8] = molecular target: T5, ELF3 (Homo sapiens, UniProt P78545 1-371); conditions: protein: recombinant; tags: N-terminal GST; dsDNA, one strand shown
T5 sequence: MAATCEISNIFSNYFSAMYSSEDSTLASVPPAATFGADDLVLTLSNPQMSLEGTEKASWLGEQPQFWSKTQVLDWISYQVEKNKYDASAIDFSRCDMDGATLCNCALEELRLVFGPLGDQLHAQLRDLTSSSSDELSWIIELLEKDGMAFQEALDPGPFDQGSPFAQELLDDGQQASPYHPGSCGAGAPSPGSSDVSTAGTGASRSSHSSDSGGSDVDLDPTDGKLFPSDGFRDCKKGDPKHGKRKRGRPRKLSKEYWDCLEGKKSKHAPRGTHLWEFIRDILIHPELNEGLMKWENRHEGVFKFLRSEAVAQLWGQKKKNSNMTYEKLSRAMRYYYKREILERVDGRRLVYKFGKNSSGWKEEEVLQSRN
Outline: as §1

[9] = molecular target: CRX (Homo sapiens, UniProt O43186 1-299); conditions: protein: recombinant; tags: N-terminal GST; dsDNA, one strand shown
Chain of CRX (O43186 whole entry): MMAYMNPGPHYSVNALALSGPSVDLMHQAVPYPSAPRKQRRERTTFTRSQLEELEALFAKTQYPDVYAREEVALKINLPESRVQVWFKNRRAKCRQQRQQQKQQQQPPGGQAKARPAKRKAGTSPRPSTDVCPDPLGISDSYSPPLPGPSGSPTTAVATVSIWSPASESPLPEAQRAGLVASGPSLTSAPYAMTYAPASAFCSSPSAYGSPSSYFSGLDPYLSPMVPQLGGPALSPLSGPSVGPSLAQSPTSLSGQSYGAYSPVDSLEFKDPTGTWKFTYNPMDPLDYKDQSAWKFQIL
Outline: as §1

[10] = molecular target: ETV1 (Homo sapiens, UniProt P50549 1-477); conditions: protein: recombinant; tags: N-terminal GST; dsDNA, one strand shown
Chain of ETV1 (P50549 whole entry): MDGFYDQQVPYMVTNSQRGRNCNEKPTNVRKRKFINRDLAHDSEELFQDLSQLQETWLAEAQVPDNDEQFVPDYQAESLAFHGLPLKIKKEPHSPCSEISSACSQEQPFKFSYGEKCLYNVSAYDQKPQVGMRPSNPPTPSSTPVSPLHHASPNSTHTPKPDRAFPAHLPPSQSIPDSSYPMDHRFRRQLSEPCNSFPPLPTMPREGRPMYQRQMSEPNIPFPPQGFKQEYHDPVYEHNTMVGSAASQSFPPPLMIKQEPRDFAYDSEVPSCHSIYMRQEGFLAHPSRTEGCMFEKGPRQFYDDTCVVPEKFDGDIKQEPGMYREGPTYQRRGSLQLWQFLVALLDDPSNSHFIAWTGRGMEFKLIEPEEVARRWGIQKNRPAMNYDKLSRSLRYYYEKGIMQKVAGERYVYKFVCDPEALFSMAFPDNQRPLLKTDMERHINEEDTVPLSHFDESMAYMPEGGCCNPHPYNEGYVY
Outline: as §1

Sequence	binding signal [1]	binding signal [2]	binding signal [3]	binding signal [4]	binding signal [5]	binding signal [6]	binding signal [7]	binding signal [8]	binding signal [9]	binding signal [10]
GGGTTT	1.06 fold enrichment (6-mer frequency, TF over GST control)	1.08 fold enrichment (6-mer frequency, TF over GST control)	1.12 fold enrichment (6-mer frequency, TF over GST control)	1.16 fold enrichment (6-mer frequency, TF over GST control)	1.2 fold enrichment (6-mer frequency, TF over GST control)	1.12 fold enrichment (6-mer frequency, TF over GST control)	1.33 fold enrichment (6-mer frequency, TF over GST control)	1.05 fold enrichment (6-mer frequency, TF over GST control)	1.25 fold enrichment (6-mer frequency, TF over GST control)	1.1 fold enrichment (6-mer frequency, TF over GST control)
TAATGA	1.12 fold enrichment (6-mer frequency, TF over GST control)	1.12 fold enrichment (6-mer frequency, TF over GST control)	1.37 fold enrichment (6-mer frequency, TF over GST control)	1.11 fold enrichment (6-mer frequency, TF over GST control)	1.17 fold enrichment (6-mer frequency, TF over GST control)	1.12 fold enrichment (6-mer frequency, TF over GST control)	1.13 fold enrichment (6-mer frequency, TF over GST control)	1.12 fold enrichment (6-mer frequency, TF over GST control)	1.7 fold enrichment (6-mer frequency, TF over GST control)	1.19 fold enrichment (6-mer frequency, TF over GST control)
TCTTCA	1.15 fold enrichment (6-mer frequency, TF over GST control)	1.17 fold enrichment (6-mer frequency, TF over GST control)	1.24 fold enrichment (6-mer frequency, TF over GST control)	1.14 fold enrichment (6-mer frequency, TF over GST control)	1.2 fold enrichment (6-mer frequency, TF over GST control)	1.07 fold enrichment (6-mer frequency, TF over GST control)	1.18 fold enrichment (6-mer frequency, TF over GST control)	1.46 fold enrichment (6-mer frequency, TF over GST control)	1.14 fold enrichment (6-mer frequency, TF over GST control)	1.28 fold enrichment (6-mer frequency, TF over GST control)
ATATGG	1.25 fold enrichment (6-mer frequency, TF over GST control)	1.3 fold enrichment (6-mer frequency, TF over GST control)	1.17 fold enrichment (6-mer frequency, TF over GST control)	1.41 fold enrichment (6-mer frequency, TF over GST control)	1.35 fold enrichment (6-mer frequency, TF over GST control)	1.36 fold enrichment (6-mer frequency, TF over GST control)	1.13 fold enrichment (6-mer frequency, TF over GST control)	1.36 fold enrichment (6-mer frequency, TF over GST control)	1.19 fold enrichment (6-mer frequency, TF over GST control)	1.17 fold enrichment (6-mer frequency, TF over GST control)
GCTTAG	1.08 fold enrichment (6-mer frequency, TF over GST control)	1.13 fold enrichment (6-mer frequency, TF over GST control)	1.78 fold enrichment (6-mer frequency, TF over GST control)	1.12 fold enrichment (6-mer frequency, TF over GST control)	1.1 fold enrichment (6-mer frequency, TF over GST control)	1.17 fold enrichment (6-mer frequency, TF over GST control)	1.08 fold enrichment (6-mer frequency, TF over GST control)	1.09 fold enrichment (6-mer frequency, TF over GST control)	2.49 fold enrichment (6-mer frequency, TF over GST control)	1.27 fold enrichment (6-mer frequency, TF over GST control)
ATCATT	1.08 fold enrichment (6-mer frequency, TF over GST control)	1.07 fold enrichment (6-mer frequency, TF over GST control)	1.18 fold enrichment (6-mer frequency, TF over GST control)	1.01 fold enrichment (6-mer frequency, TF over GST control)	1.05 fold enrichment (6-mer frequency, TF over GST control)	1.06 fold enrichment (6-mer frequency, TF over GST control)	1.15 fold enrichment (6-mer frequency, TF over GST control)	1.05 fold enrichment (6-mer frequency, TF over GST control)	1.28 fold enrichment (6-mer frequency, TF over GST control)	1.06 fold enrichment (6-mer frequency, TF over GST control)
CCGATC	1.24 fold enrichment (6-mer frequency, TF over GST control)	1.25 fold enrichment (6-mer frequency, TF over GST control)	1.23 fold enrichment (6-mer frequency, TF over GST control)	1.27 fold enrichment (6-mer frequency, TF over GST control)	1.2 fold enrichment (6-mer frequency, TF over GST control)	1.13 fold enrichment (6-mer frequency, TF over GST control)	1.19 fold enrichment (6-mer frequency, TF over GST control)	1.4 fold enrichment (6-mer frequency, TF over GST control)	1.36 fold enrichment (6-mer frequency, TF over GST control)	1.12 fold enrichment (6-mer frequency, TF over GST control)
TACATC	1.77 fold enrichment (6-mer frequency, TF over GST control)	1.63 fold enrichment (6-mer frequency, TF over GST control)	1.09 fold enrichment (6-mer frequency, TF over GST control)	1.61 fold enrichment (6-mer frequency, TF over GST control)	1.56 fold enrichment (6-mer frequency, TF over GST control)	1.53 fold enrichment (6-mer frequency, TF over GST control)	1.65 fold enrichment (6-mer frequency, TF over GST control)	1.48 fold enrichment (6-mer frequency, TF over GST control)	1.17 fold enrichment (6-mer frequency, TF over GST control)	1.64 fold enrichment (6-mer frequency, TF over GST control)
